About 83,000 compounds went through this panel and 20% of them were active in at least one assay; those are over-represented in the sample as a whole.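 Each cell line was grown in a 96-well plate and treated with one concentration of compound for 48 hours. Values below 10 were considered active.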 Unmarked numbers belong to inactive results. Active and inactive are the calls of the source.

Growth data for 14 compounds are collected here from PubChem BioAssay (NCI).

Among the test systems are DU-145 prostate; K-562 leukemia; MALME-3M melanoma; MDA-MB-231 breast; RXF 393 renal; SF-268 CNS; SF-295 CNS; SF-539 CNS; UACC-257 melanoma; M14 melanoma.
Test in all cases: NCI-60 one-dose screen, 48 h (100 = growth as untreated, 0 = no growth, -100 = all killed)
Common to all, as to details: 10 µM unless noted

As to `O=C(Nc1ccc2c(c1)OCO2)C(=O)c1c[nH]c2cc(F)ccc12`, the growth in the assay on DU-145 prostate was 34.5%; in the assay with K-562 leukemia it was 26.4%; in the assay with MALME-3M melanoma it was 73%; in the assay with MDA-MB-231 breast it was 25.6%; with RXF 393 renal, 75.4%; in the assay with SF-268 CNS it was 47.6%. In addition, the growth with SF-295 CNS was 24.2%; in the assay with SF-539 CNS, 56.1%; with UACC-257 melanoma, 64.4%; in the assay with M14 melanoma, 29.9%.

For `C=CCn1cc(-c2nc3ccccc3s2)c2cc(-c3ccc4c5c(cccc35)C(=O)N(CCN3CCNCC3)C4=O)ccc21`, the growth is 101% in the assay on DU-145 prostate; -51.9% (active) with K-562 leukemia; 55.2% in the assay with MALME-3M melanoma; 60.5% in the assay with MDA-MB-231 breast; 93.2% in the assay on RXF 393 renal; 89.9% in the assay with SF-268 CNS. The growth in the assay on SF-295 CNS was 101%; with SF-539 CNS it was 91.1%; in the assay with UACC-257 melanoma, 102%; with M14 melanoma, 82%.

On to `O=C(Nc1ccncc1)C(=O)c1cn(S(=O)(=O)c2ccc(Cl)cc2)c2ccccc12`, for which the growth in the assay with DU-145 prostate was 27.7%; in the assay on K-562 leukemia, 22.2%; with MALME-3M melanoma, 31.7%; in the assay with MDA-MB-231 breast it was 45.7%; in the assay on RXF 393 renal, 25%; in the assay on SF-268 CNS it was 41.8%. The growth in the assay with SF-295 CNS is 13.1%; in the assay on SF-539 CNS it was 9.27% (active); in the assay with UACC-257 melanoma, 75.9%; in the assay with M14 melanoma, 17.7%.

Take `CSc1nc2c(c(=O)[nH]1)C(c1ccc(C)cc1)C=C(C(=O)O)N2` (stereo not given): the growth is 123% with DU-145 prostate; 110% in the assay with K-562 leukemia; 98.8% in the assay on MALME-3M melanoma; 136% with MDA-MB-231 breast; 112% in the assay on RXF 393 renal; 115% in the assay on SF-268 CNS. The growth in the assay on SF-295 CNS is 89.5%; in the assay on SF-539 CNS it was 106%; in the assay on UACC-257 melanoma it was 110%; in the assay on M14 melanoma, 99.8%.

Turning to `COc1cc(/C(C#N)=C/c2ccc3c(c2OC)OCO3)cc2c1OCO2`, the growth with DU-145 prostate is 11.2%; in the assay on K-562 leukemia it was 20.9%; in the assay with MALME-3M melanoma it was 37.1%; in the assay with MDA-MB-231 breast it was 29.7%; with RXF 393 renal, -14.3% (active); with SF-268 CNS it was 47.1%. Also, the growth in the assay with SF-295 CNS is 6% (active); in the assay with SF-539 CNS it was 4.21% (active); with UACC-257 melanoma, 62.2%; in the assay with M14 melanoma, -3.69% (active).

On to `COc1cc(C(=O)/C=C/c2c(C)n([O-])c3ccc(C(F)(F)F)cc3[n+]2=O)cc(OC)c1OC`, for which the growth in the assay with DU-145 prostate is 91.3%; in the assay with K-562 leukemia it was 52.9%; in the assay with MALME-3M melanoma, 106%; in the assay with MDA-MB-231 breast it was 99.6%; in the assay on RXF 393 renal, -35.4% (active); in the assay with SF-268 CNS it was 96.1%. For the same compound, the growth in the assay on SF-295 CNS is 105%; in the assay with SF-539 CNS, 96.5%; with UACC-257 melanoma it was 74.2%; in the assay with M14 melanoma, 88.9%.

Consider `CN(C)CCOC(=O)Nc1ccccc1Cl`, for which the growth is 123% in the assay on DU-145 prostate; 111% in the assay on K-562 leukemia; 94.8% in the assay with MALME-3M melanoma; 107% in the assay on MDA-MB-231 breast; 120% with RXF 393 renal; 112% in the assay on SF-268 CNS. Further, the growth in the assay on SF-295 CNS is 114%; in the assay with SF-539 CNS, 110%; with UACC-257 melanoma, 121%; in the assay on M14 melanoma, 100%.

Take `COc1ccc2c(c1)[nH]c(=O)c1c3cc(OC)ccc3cn21`: the growth in the assay on DU-145 prostate is 0.89% (active); in the assay with K-562 leukemia, 25.6%; in the assay on MALME-3M melanoma, 60.4%; with MDA-MB-231 breast it was 0.629% (active); in the assay with RXF 393 renal it was -39.9% (active); in the assay with SF-268 CNS, -3.31% (active). Besides, the growth with SF-295 CNS is -18% (active); in the assay on SF-539 CNS it was 7.14% (active); in the assay on UACC-257 melanoma, 72.5%; in the assay with M14 melanoma, 25.4%.

Regarding `Clc1cc(Cl)cc(-c2ccc(-c3ccc(/C=N/NC4=NCCN4)cc3)s2)c1`, the growth in the assay on DU-145 prostate is 23.4%; with K-562 leukemia, -1.14% (active); with MALME-3M melanoma, 98.3%; with MDA-MB-231 breast, 61.5%; with RXF 393 renal it was 60.6%; with SF-268 CNS, 76.2%. Also, the growth in the assay on SF-295 CNS is 93.7%; in the assay on SF-539 CNS it was 84%; in the assay on UACC-257 melanoma, 103%; in the assay with M14 melanoma, 94.4%.

In the case of `COc1cc(/C=C/C(=O)/C=C/c2cc(OC)c3c(c2)OCO3)cc2c1OCO2`, the growth is 107% with DU-145 prostate; 50.9% in the assay with K-562 leukemia; 98.2% in the assay with MALME-3M melanoma; 80.2% with MDA-MB-231 breast; 72.4% with RXF 393 renal; 88.7% with SF-268 CNS. The growth in the assay with SF-295 CNS was 94.5%; with SF-539 CNS it was 100%; in the assay with UACC-257 melanoma, 103%; with M14 melanoma, 31.2%.

Consider `COc1ccc(-c2c(N)n[nH]c2-c2cc(OC)c(OC)c(OC)c2)cc1`, for which the growth with DU-145 prostate was 11%; in the assay with K-562 leukemia it was 19.3%; in the assay with MALME-3M melanoma, 39.3%; in the assay with MDA-MB-231 breast it was 28%; in the assay on RXF 393 renal, -1.72% (active); in the assay on SF-268 CNS it was 34.9%. In addition, the growth is 12.8% in the assay on SF-295 CNS, 1.66% (active) with SF-539 CNS, 59.2% in the assay with UACC-257 melanoma and 5.82% (active) with M14 melanoma.

Regarding `N[C@@H]1CCN(C(=O)c2cc3cc(Cl)c(F)c(F)c3[nH]2)C1`, the growth was 102% in the assay with DU-145 prostate; 83.4% in the assay with K-562 leukemia; 97.8% in the assay on MALME-3M melanoma; 79.6% in the assay with MDA-MB-231 breast; 87.1% in the assay with RXF 393 renal; 79.8% with SF-268 CNS. In addition, the growth with SF-295 CNS is 94.9%; in the assay with SF-539 CNS, 86.8%; with UACC-257 melanoma it was 99.7%; with M14 melanoma it was 89.8%.

In the case of `CC(=O)Nc1scc[n+]1Cc1ccccc1`, the growth was 118% in the assay on DU-145 prostate; 99.1% with K-562 leukemia; 130% with MALME-3M melanoma; 115% in the assay on MDA-MB-231 breast; 98.3% in the assay with RXF 393 renal; 110% in the assay on SF-268 CNS. In addition, the growth is 105% in the assay with SF-295 CNS, 104% in the assay on SF-539 CNS, 107% in the assay with UACC-257 melanoma and 98.5% with M14 melanoma.

Regarding `O=[N+]([O-])c1cc(Cl)c2[nH]c3c(Cl)cc([N+](=O)[O-])cc3c2c1`, the growth in the assay with DU-145 prostate is 22.9%; in the assay with K-562 leukemia it was 3.44% (active); in the assay on MALME-3M melanoma, -16.5% (active); with MDA-MB-231 breast, -30.3% (active); in the assay with RXF 393 renal, 12.4%; in the assay on SF-268 CNS, 12.9%. For the same compound, the growth was -35.5% (active) in the assay on SF-295 CNS, 23.8% in the assay on SF-539 CNS, -52.2% (active) in the assay on UACC-257 melanoma and 16.3% with M14 melanoma.
